We go through ten compounds from PubChem BioAssay AID1789 (The Scripps Research Institute Molecular Screening Center, 2009).

In all, about 290,000 compounds went through this assay and about 2,700 (0.93%) were called active. This is one part of a sample in which actives are shown more often than they occur.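 Rule for the calls: active = inhibition above the screen-wide mean plus 3 SD, computed separately per campaign (cut at about 16% in these data); inactive = the rest.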

This test concerns Heat shock protein HSP 90 (rabbit reticulocyte lysate; luciferase refolding). Nature of the test: HSP90 inhibitors, primary screen, cell lysate, luminescence (AID 1789).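 Note: 0% = DMSO wells and 100% = 60 µM geldanamycin wells; inhibitors lower the luminescence because luciferase stays unfolded.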 To be noted: 3 h, at 5.6 µM, active compounds read high.
In the case of `Cc1nc2ccc(N3CCN(C)CC3)cc2nc1C`, the inhibition (as a rule, the drop in the measured response relative to a control, in per cent) was 1.77% (inactive). The same measure for `CC1=CC(=Cc2sc3ccccc3[n+]2C)C=C(C)O1`: 0.85% (inactive); for `COc1cccc(-c2nc3ccc(N4CCN(C)CC4)cc3[nH]2)c1`: 60.8% (active). The same measure for `CN(c1ccccc1)c1ccc([N+](=O)[O-])c2nonc12`: 3.91% (inactive); for `O=c1c2ccccc2nc(/C=C/c2ccco2)n1-c1ccccc1O`: 19.4% (active). The same measure for `CC(C)CN1CCN(Cc2ccccc2C(F)(F)F)CC1CCO` (stereo not given): -3.13% (inactive); for `O=c1c2ccccc2nc(-c2ccco2)n1-c1ccc(Br)cn1`: -1.12% (inactive). In the case of `O=C(NC(c1ccc(Cl)cc1)P(=O)(Oc1ccccc1)Oc1ccccc1)OCc1ccccc1` (stereo not given), the inhibition is 1.96% (inactive). The same measure for `CN1CCN(c2cc(N3CCNCC3)ccc2[N+](=O)[O-])CC1`: -3.02% (inactive); for `O=c1c2ccccc2nc(/C=C/c2ccc(F)cc2)n1-c1ccccc1O`: -2.14% (inactive).
